Shown are actives, neighbours in structure and some others; about 12% of the full set was active somewhere.
Sfp PPTase inh = Sfp phosphopantetheinyl transferase inhibition; Q9F4F7; Biochemical Sfp PPTase activity, qHTS; Potency, µM, for inactives: largest response in the series, negative = inhibition, actives largely listed as inhibitors; actives 3.5% (n = 310,000);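 also: the enzyme is Sfp with the accession as filed and its product quenches rhodamine fluorescence; 0% = enzyme reaction without inhibitor and -100% = no enzyme wells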
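Step 1, compound plus 15 nM Sfp-PPTase, 15 min, room temperature. Step 2, add rhodamine-CoA (5 uM) and BHQ-2-YbbR (12.5 uM). Step 3, read 525/598 nm fluorescence at 0 and 30 min.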
BAZ2B inh = inhibitors of human BAZ2B bromodomain; AlphaScreen BAZ2B-H3K14Ac peptide displacement; Potency, µM (doses to about 114 µM), for inactives: at the top dose activity change, negative = inhibition, most hits filed as inhibitors; actives 4.4% (n = 360,000); also: % is scaled to controls: 0 for no effect and ±100 for the full control effect; nearly all actives have a fitted effect of over 60% in size
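BAZ2B 50 nM plus b-H3(5-23)K14Ac 50 nM, PBS pH 7.4/0.01% Tween-20, 30 min RT; compound added (max 110 uM), 30 min RT; streptavidin donor/Ni-chelate acceptor beads 10 ug/mL final, 20 min dark; AlphaScreen read.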
PLK1 PBD block = PLK1 (human) polo-box domain binding inhibition | P53350 | Plk1 PBD binding of FITC phosphopeptide, fluorescence polarization | Potency, µM, for the others: max response, negative = inhibition, usual class: inhibitors | actives 2.8% (n = 360,000) | AID 720504; also: series mostly up to about 57 µM; % is scaled to controls: 0 for no effect and ±100 for the full control effect; nearly all actives have a fitted effect of over 65% in size
JMJD2A Tudor = inhibitors of human JMJD2A Tudor domain | Potency, µM (series often up to 114 µM), for inactives: at the top dose activity change, negative = inhibition, usual class: inhibitors | actives 4.4% (n = 390,000) | AlphaScreen JMJD2A-Tudor / H3K4me3 peptide binding | AID 504339; also: % is scaled to controls: 0 for no effect and ±100 for the full control effect; nearly all actives have a fitted effect of over 50% in size
Target sequence (O75164 whole entry, looked up, the tested form may be a part): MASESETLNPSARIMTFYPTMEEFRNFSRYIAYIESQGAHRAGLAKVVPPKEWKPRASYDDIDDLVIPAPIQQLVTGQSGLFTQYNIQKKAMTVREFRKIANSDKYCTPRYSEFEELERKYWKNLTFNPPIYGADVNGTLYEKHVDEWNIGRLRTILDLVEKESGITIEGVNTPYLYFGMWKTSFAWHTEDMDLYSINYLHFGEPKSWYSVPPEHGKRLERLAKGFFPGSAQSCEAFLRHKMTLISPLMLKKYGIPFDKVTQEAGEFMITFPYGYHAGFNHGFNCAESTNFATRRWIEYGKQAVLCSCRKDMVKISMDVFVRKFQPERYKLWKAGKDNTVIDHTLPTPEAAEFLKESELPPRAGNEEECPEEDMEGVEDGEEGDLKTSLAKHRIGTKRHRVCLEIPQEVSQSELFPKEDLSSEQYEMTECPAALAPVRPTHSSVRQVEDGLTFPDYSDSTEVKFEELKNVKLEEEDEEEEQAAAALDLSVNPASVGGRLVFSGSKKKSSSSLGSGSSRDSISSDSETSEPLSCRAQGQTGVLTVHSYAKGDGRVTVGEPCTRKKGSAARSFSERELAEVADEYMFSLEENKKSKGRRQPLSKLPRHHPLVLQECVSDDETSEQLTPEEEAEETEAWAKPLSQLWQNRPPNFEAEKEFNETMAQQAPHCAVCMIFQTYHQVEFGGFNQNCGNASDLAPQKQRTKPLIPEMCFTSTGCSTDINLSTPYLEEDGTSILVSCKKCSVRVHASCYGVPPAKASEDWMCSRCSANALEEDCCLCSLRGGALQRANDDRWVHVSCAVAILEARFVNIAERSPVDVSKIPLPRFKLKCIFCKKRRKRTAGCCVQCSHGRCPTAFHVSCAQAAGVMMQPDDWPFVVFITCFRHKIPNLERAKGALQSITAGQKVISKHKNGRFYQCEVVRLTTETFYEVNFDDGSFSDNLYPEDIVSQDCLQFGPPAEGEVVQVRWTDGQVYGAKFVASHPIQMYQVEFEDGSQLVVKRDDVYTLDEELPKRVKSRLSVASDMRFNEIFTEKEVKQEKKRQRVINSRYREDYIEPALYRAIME
HP1b binding inh = HP1-beta chromodomain-methylated histone interaction inhibition; AlphaScreen HP1-beta / biotin-H3K9me3 peptide binding; Potency, µM (highest dose often 114 µM), for the others: at the top dose activity change, negative = inhibition, hits mostly inhibitors; actives 0.56% (n = 390,000); AID 540317; also: nearly all actives have a fitted effect of over 70% in size
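AlphaScreen: HP1-beta (50 nM) preformed 30 min with biotin-H3(1-18)K9me3 peptide (50 nM) in PBS pH 7.4, 0.01% Tween-20. Compound added for 30 min at RT, then streptavidin donor/nickel chelate acceptor beads (10 ug/mL) for 30 min.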
G9a block = inhibitors of human histone lysine methyltransferase G9a | Q96KQ7 | G9a H3K9 monomethylation, AlphaScreen, 2 h | Potency, µM (series often up to 102 µM), inactives show at the top dose activity, negative = inhibition, usual class: inhibitors | actives 8.8% (n = 350,000); also: % is scaled to controls: 0 for no effect and ±100 for the full control effect; nearly all actives have a fitted effect of over 75% in size
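G9a (20 nM) was preincubated 15 min with compound, then reacted 2 h at room temperature with 500 nM biotin-H3K9 peptide and 20 µM SAM. Monomethyl-H3K9 detected by AlphaScreen using anti-H3K9me1 antibody.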
* = called active by the depositor; ? = inconclusive; . = no result shown; [ ] = another dose, or the depositor's remark. Calls follow the shape of the dose curve; as a rule, active = well fitted curve in the direction sought with a large enough effect; inconclusive = small, poorly fitted or top-dose-only effect, or another doubt; inactive = no such curve, though single readings can be large; an effect the other way counts as inactive or inconclusive. Potency is read from the fitted curve at half-maximal effect.

SMILES	Sfp PPTase inh	BAZ2B inh	PLK1 PBD block	JMJD2A Tudor	HP1b binding inh	G9a block
O=C(/C=C/c1ccc(Br)o1)NCCCN1CCOCC1	17.8µM*	?	-16.4%	-9.5%	17.2%	22.4µM*
O=C(c1cccc(S(=O)(=O)N2CCOCC2)c1)N1CCN(Cc2ccc3c(c2)OCO3)CC1	6.6%	-25.9%	-1.8%	-10.9%	14.6%	39.8µM*
O=[N+]([O-])c1ccccc1Sc1nccn1Cc1ccccc1	11.2%	?	1.6%	?	0.1%	50.1µM*
COC(=O)C(CC(=O)c1ccc(Br)cc1)n1cccn1 (stereo not given)	?	1.3%	-24.3%	-9.7%	8.3%	39.8µM*
CCCC1=[N+](CC)CCn2c(C)ccc21	-6.8%	8.2%	-2.2%	?	6.2%	14.1µM*
O=C(Nc1nnc([C@H]2C[C@H](O)[C@@H](CO)O2)s1)c1cccc(OC(F)(F)F)c1	.	.	-3.9%	.	.	.
COc1ccc(Br)cc1/C=N/NC(=O)c1ccc(COc2ccc3c(c2)CCC3)o1	9.5%	-0.5%	?	-19.2%[11.4 µM]	-15.1%	23.9%
CC(=O)Nc1cc(-c2ccccc2)cn2c(-c3ccc(F)c(Cl)c3)cnc12	.	.	-19.2%	.	.	.
COc1ccc(CSc2nc3ncccc3[nH]2)cc1	.	0.3%	.	-10.2%	28.7%	-33.5%[59 µM]
CCOC(=O)CSc1nnc(NCC(=O)OC)c(=O)[nH]1	56.2µM*	11.4%	?	-16.2%	6.5%	?
O=C(/C=C/Nc1ccc(F)cc1)c1cccs1	.	.	-15.9%	0.0%	33.6%	.
Cc1ccc(S(=O)(=O)N2CCN(C(C)C(=O)NCC(C)c3ccccc3)CC2)cc1 (stereo not given)	.	.	-2.6%	-2.7%	41.1%	.
Cc1ccccc1-c1ccnc2c(-c3ccc(F)cc3)c(C)nn12	.	-6.7%	.	111.9%	118.8%	-0.7%[59 µM]
O=c1cc(-c2ccco2)oc2ccc(Cl)cc12	19.9%	4.1%	-7.5%	-11.5%	21.2%	-18.4%[12.7 µM]
Cc1cc(N2C(=O)C(O)=C(C(=O)c3cc4ccccc4o3)C2c2ccc(Cl)cc2)no1 (stereo not given)	8.2%	?	?	?	-2.8%	-6.6%[0.0925 µM]
CCN1CCOC(=O)C1CC(=O)Nc1ccc(C)c(Cl)c1 (stereo not given)	.	-22.5%	.	-16.0%	22.9%	2µM*
CC(=O)C1=C(c2ccc(C)cc2)N(C(C)=O)n2c(nnc2-c2ccccc2)S1	.	0.6%	.	-0.6%	66.0%	-0.7%[59 µM]
O=C(CCNC(=O)c1ccc([N+](=O)[O-])cc1)NNC(=O)c1ccccc1F	.	36.0%	1.7%	-6.4%	49.7%	-35.4%[59 µM]
CN(Cc1ccccc1)S(=O)(=O)c1ccc(Cl)c(C(=O)OCC(=O)NC2CCS(=O)(=O)C2)c1 (stereo not given)	.	.	-1.6%	-21.6%	32.0%	.
CN1CCN(C(=O)c2cc3c(ccc4ccccc43)oc2=O)CC1	-1.1%	-32.0%	-5.0%	-10.2%	35.5%	50.1µM*
Cc1ccc(NC(=O)N2CCN(S(=O)(=O)c3ccccc3)CC2)cc1	8.1%	-0.9%	-5.4%	-11.3%[11.4 µM]	31.7%	8.6%
O=Nc1c(O)[nH]c2ccc(Cl)c(Cl)c12	.	.	-6.0%	-21.4%	-2.6%[57 µM]	.
O=C(CCl)Nc1ncc(S(=O)(=O)c2ccc([N+](=O)[O-])cc2)s1	.	.	-7.5%	-10.3%	13.6%	.
C=CCn1c(SCC(=O)NCCCC)nc2scc(-c3ccco3)c2c1=O	20µM*	?	?	56.2µM*	?	-22.0%[59 µM]
CS(=O)(=O)c1ccccc1C(=O)Nc1ccc(-c2nc3ccccc3[nH]2)cc1	17.7%	-23.4%	-13.8%	-18.1%	0.4%[57 µM]	18.8%
SMILES	Sfp PPTase inh	BAZ2B inh	PLK1 PBD block	JMJD2A Tudor	HP1b binding inh	G9a block
CCn1c(=O)n(CC)c2cc(N3CCCC3)c(NC(=O)c3ccccc3)cc21	-7.6%	?	-2.3%	-29.3%	1.2%	39.8µM*
Cc1ccc(C(=O)N/C(=C/c2ccc(N(C)C)cc2)C(=O)NCC2CCCO2)cc1 (stereo not given)	7.5%	-4.0%	-7.2%	-29.8%	1.1%	28.2µM*
N#C/C(=N\Nc1ccc(S(=O)(=O)N2CCc3ccccc32)cc1)C(N)=S	?	31.6µM*	26.7µM*	?	6.31µM*	15.8µM*
O=S(=O)(Nc1ccc(Cl)cc1)c1ccc(N2CCOCC2)c(NC(=S)NC2CC2)c1	-85.7%	?	8.44µM*	-23.8%	-22.0%	7.94µM*
O=C(CCCCl)NC(=S)Nc1ccc(CN2CCOCC2)cc1	-7.4%	-18.9%	-8.3%	3.9%	36.6%	50.1µM*
CS(=O)(=O)N1CCC2(CCCN(c3ccncc3)C2)CC1	5.4%	.	.	.	.	-1.3%[12.7 µM]
O=C(NC(=S)Nc1cccc2ncccc12)c1ccco1	-29.6%	-22.4%	-4.1%	-13.5%	41.4%	44.7µM*
COc1ccc(CN2CCN(C(=O)CC(C)C)CC2)cc1	-33.5%	?	-9.6%	7.94µM*	?	.
O=C(CN1CCN(S(=O)(=O)c2ccccc2)CC1)Nc1ccc(N2CCOCC2)cc1	9.4%	-5.4%	-7.5%	-9.0%	19.2%	?
O=C(/C=C/Nc1ccc(F)c(F)c1)c1cccs1	-10.2%	1.3%	-21.7%	-19.5%	31.4%	44.7µM*
Cc1cc(C)cc(NC(=O)CN2CCCN(S(=O)(=O)c3ccc(Br)s3)CC2)c1	-6.2%	2.9%	-2.5%	-8.6%	52.6%	-2.3%[12.7 µM]
O=C(COC(=O)CCc1nc2ccccc2s1)Nc1cccc(S(=O)(=O)N2CCOCC2)c1	-7.2%	9.1%	0.3%	-3.2%	16.2%	?
Cc1cc(C(=O)Nc2cccc3ccccc23)c(C)o1	5.3%	-17.5%	-22.6%	-22.4%	-14.2%	14.5%
O=S(=O)(c1ccc(OCc2nc3ccccc3s2)c(Cl)c1)N1CCOCC1	3.6%	31.6%	-13.0%	3.1%[11.4 µM]	54.4%	50.1µM*
COC(=O)c1cc(S(=O)(=O)NC2CCC(C)CC2)cn1C (stereo not given)	12.2%	-11.3%	3.7%	13.4%	27.4%	1.7%
NNC(=O)c1cc2c(ccc3ccccc32)o1	1.0%	5.6%	-21.8%	-18.7%	-3.8%	44.2%[59 µM]
COC(=O)c1ccc(C2NC(C(=O)O)CS2)cc1 (stereo not given)	56.2µM*	?	-6.8%	6.31µM*	-63.1%	3.55µM*
O=C(COC(=O)c1ccc(S(=O)(=O)NCc2ccco2)cc1)NC1CCCCCC1	56.2µM*	?	-15.4%	?	3.0%	?
Cn1cc(Br)c(C(=O)Nc2sc3c(c2C(N)=O)CCCC3)n1	-27.9%	-5.3%	-28.9%	-18.7%	-10.5%	35.5µM*
COc1cc(NC(=O)Nc2c[nH]c(=O)[nH]c2=O)cc(OC)c1OC	.	-1.6%	.	1.9%	33.2%	-4.4%[59 µM]
CCOC(=O)Cn1nc(-c2ccccc2)c2cnc3ccc(C)cc3c21	-4.3%	-28.5%	-10.1%	-29.9%	32.2%	56.2µM*
CCCc1cc(=O)oc2cc(C)c(CN3CCCC3)c(O)c12	?	12.6µM*	?	50.1µM*	-14.2%	89.1µM*
